Screening data: PubChem, several laboratories
PRMT1 inh = PRMT1 (human) inhibition, primary screen | Q99873 | recombinant PRMT1, activity-based probe fluorescence polarization | inhibition, % at 2.79 µM | hit rate 1.3% among 370,000;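 active = inhibition above about 21% made by adding two undisclosed values, limit read from the data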
LANA-H2B inh = blocks KSHV LANA binding to histone H2A/H2B; Q9QR71; cell-free LANA-H2A/H2B peptide, fluorescence polarization; inhibition, % (concentration not given with the values); hit rate 0.6% among 320,000; in the data active = inhibition mostly above about 10%, no sharp cut-off; inactive = mostly below about 6.7%
rCAG binder = binds r(CAG) RNA repeats; r(CAG) RNA repeat, TO-PRO-1 dye displacement fluorescence; inhibition, % at 3 µM; hit rate 1.3% among 370,000; AID 651821;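 active = inhibition above the plate cutoff, the mean of all test compounds on that plate plus 3 SD, cut at about 35% in these data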;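 also: 0% = DMSO alone and 100% = 100 µM mitoxantrone as full dye displacement; higher means more dye released from RNA so lower well fluorescence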
Rtt109 Vps75 = C. albicans Rtt109 histone acetyltransferase inhibition; Q5AAJ8; purified Rtt109/Vps75, ThioGlo CoA-SH fluorescence, 4 h; inhibition, % at 34.9 µM; hit rate 0.16% among 330,000; AID 540336;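 active = inhibition of at least 50% in every replicate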
ALR H2O2 inh = human ALR oxidase inhibition via reduced H2O2. purified ALR, DTT oxidation, H2O2 HRP-luminol luminescence. inhibition, % (test concentration not listed). hit rate 3.8% among 290,000;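 active = mean replicate inhibition above about 79%, with every replicate also reaching it, limit read from the data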
ABHD5-PLIN5 inh = inhibitors of human ABHD5-perilipin-5 interaction | Split G. princeps luciferase complementation, luminescence, 4 h | hit rate 0.78% among 360,000 | Q00G26+Q8WTS1 | inhibition, % at 4 µM;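 active = inhibition above the mean inhibition across every tested compound plus 3 SD, cut at about 22% in these data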;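 also: 0% = DMSO only wells and the 100% control is not disclosed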
Active calls of the source: *; i = inactive; ? = inconclusive; / = not tested or not shown; + = active, no number. A selection: hits, their analogues and other compounds. The true share with any hit is near 5.9%.

SMILES | PRMT1 inh | LANA-H2B inh | rCAG binder | Rtt109 Vps75 | ALR H2O2 inh | ABHD5-PLIN5 inh
COc1ccc(CNC(=S)Nc2ccc(-c3ccccc3)cc2)cc1 | 0 | -1 | 5 | 17 | 95* | 1
CCOc1ccc(C(=S)N2CCCC2)cc1OCC | 8 | -2 | -5 | 5 | 25 | -4
CN(C)c1ccc(/C=N/Nc2ccc(-n3ccnc3)nn2)cc1 | 5 | 1 | 8 | 4 | 94* | 0
COCC(=O)N(C)[C@H]1C[C@H]2c3[nH]c4c(-c5ccccc5)cccc4c3CCN2C(=O)[C@H]1[C@H](C)O | -3 | / | 1 | / | / | /
CC(C)CNC(=O)OCc1cn(Cc2ccccc2)nn1 | -1 | / | 1 | / | / | /
COc1ccc(S[C@]2(C(=O)N3CCN(C(C)=O)CC3)CC(=O)N(C(=O)/C=C/c3ccccc3)[C@@H]2c2ccc(OC)cc2)cc1 | 18 | / | 16 | / | / | /
COc1cc(/C=N/NC(=O)c2ccc(=O)[nH]n2)ccc1O | -1 | -2 | -1 | 0 | 99* | -1
Cc1cccc2nc(-c3ccccc3)c(-c3ccc(CN4CCC(n5cc(-c6ccccc6)[nH]c5=O)CC4)cc3)nc12 | 8 | / | 11 | / | / | /
Cn1nc(-c2ccc(Cl)cc2)c2cc(C(=O)NC3CC3)sc21 | 2 | -5 | 2 | -1 | 84* | -1
CCOc1ccc(CCNC(=O)COC(=O)COc2ccccc2C)cc1OCC | -4 | 1 | -7 | -3 | -9 | -1
COc1cc(/C=C2\C(=O)NN(c3ccccc3)C2=O)cc([N+](=O)[O-])c1O | 14 | 0 | 20 | 8 | 98* | -7
Cc1cccc(OCC(=O)NNc2c3ccccc3nc3ccccc23)c1 | 1 | 4 | 9 | 9 | 99* | -3
CCOC(=O)/C=C/c1nc(C(=O)OCC)c(C)c(=O)[nH]1 | -5 | 4 | 0 | -1 | 97* | 2
CCN(CC)c1ccc(NC(=O)CCCCC(=O)Nc2ccc(N(CC)CC)cc2)cc1 | 0 | 2 | -9 | 11 | ? | 4
O=C(/C=C/c1ccco1)NC(=S)NNC(=O)c1ccco1 | 2 | 0 | 9 | -7 | 98* | 13
C#CCN1C(=O)[C@]2(OCCC=C[C@H]2C)c2ccccc21 | -4 | / | 2 | / | / | /
CN(C)c1ccc(Nc2nc(N)c([N+](=O)[O-])c(N3CCOCC3)n2)cc1 | 5 | -4 | 3 | 29 | 99* | 8
CCN(CCCNC(=O)C1CCC(=O)N1Cc1ccc(C)cc1)c1cccc(C)c1 (stereo not given) | 0 | 0 | -7 | 5 | 99* | -1
O=C(OCC#CCSc1nnc(-c2cccc3ccccc23)o1)c1ccc(F)c(F)c1 | 0 | / | / | / | / | /
C=CC1CN2CCC1CC2C(O)c1ccnc2ccc(OC)cc12 (stereo not given) | 1 | / | 2 | -3 | / | 4
COCC(C)n1c(SCc2ccc(C(=O)OC)cc2)nc2ccccc2c1=O (stereo not given) | -1 | -1 | 1 | 5 | -7 | -3
O=C(CN1CCc2onc(-c3ccc(-n4cc(-c5ccccc5)nn4)cc3)c2C1=O)N1CCOCC1 | 15 | / | 9 | / | / | /
Cc1cccc(C(=O)Nc2onc(C)c2C#N)c1 | 0 | 1 | 0 | -4 | 96* | 7
O=C(OCC#CCSc1nnc(-c2ccc3ccccc3c2)o1)c1cccs1 | -2 | / | / | / | / | /
CC1Cc2ccccc2N1C(=O)c1ccc(N2CCCC2)c([N+](=O)[O-])c1 (stereo not given) | 3 | 1 | 1 | 57* | -7 | 6
O=C(Nc1ccc(F)c(Cl)c1)C1CC(=O)N(Cc2ccco2)C1 (stereo not given) | 1 | + | -1 | -12 | -2 | -10
CN(C)CCCN(C(=O)c1ccc2c(c1)OCCO2)c1nc2cc3c(cc2s1)OCO3 | -1 | 2 | -4 | 3 | -3 | 3
Nc1[nH]c2cc(C(F)(F)F)ccc2c1C(=O)NCc1ccc(F)cc1 | 4 | / | 5 | / | / | /
